Screening data: PubChem BioAssay, The Scripps Research Institute Molecular Screening Center
A selection: hits, their analogues and other compounds. The true share with any hit is near 4.1%.
rCAG RNA binder: r(CAG) repeat RNA binding; TO-PRO-1 dye displacement fluorescence; inhibition, % at 3 µM; actives 1.3% (n = 370,000); AID 651821;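 active = inhibition above the plate cutoff, the mean of all test compounds on that plate plus 3 SD, cut at about 35% in these data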;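 also: higher means more dye released from RNA so lower well fluorescence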
UHRF1 MBD2 ctr: UHRF1 methyl-DNA binding inhibition. Q96T88. UHRF1 binding to methylated oligo, TR-FRET. inhibition, % at 4.4 µM. actives 0.75% (n = 370,000). AID 687016; in the data active = inhibition above about 21%;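 also: UHRF1 SRA domain binding a hemimethylated CpG hairpin DNA probe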
Target sequence (Q96T88 whole entry, looked up, the tested form may be a part): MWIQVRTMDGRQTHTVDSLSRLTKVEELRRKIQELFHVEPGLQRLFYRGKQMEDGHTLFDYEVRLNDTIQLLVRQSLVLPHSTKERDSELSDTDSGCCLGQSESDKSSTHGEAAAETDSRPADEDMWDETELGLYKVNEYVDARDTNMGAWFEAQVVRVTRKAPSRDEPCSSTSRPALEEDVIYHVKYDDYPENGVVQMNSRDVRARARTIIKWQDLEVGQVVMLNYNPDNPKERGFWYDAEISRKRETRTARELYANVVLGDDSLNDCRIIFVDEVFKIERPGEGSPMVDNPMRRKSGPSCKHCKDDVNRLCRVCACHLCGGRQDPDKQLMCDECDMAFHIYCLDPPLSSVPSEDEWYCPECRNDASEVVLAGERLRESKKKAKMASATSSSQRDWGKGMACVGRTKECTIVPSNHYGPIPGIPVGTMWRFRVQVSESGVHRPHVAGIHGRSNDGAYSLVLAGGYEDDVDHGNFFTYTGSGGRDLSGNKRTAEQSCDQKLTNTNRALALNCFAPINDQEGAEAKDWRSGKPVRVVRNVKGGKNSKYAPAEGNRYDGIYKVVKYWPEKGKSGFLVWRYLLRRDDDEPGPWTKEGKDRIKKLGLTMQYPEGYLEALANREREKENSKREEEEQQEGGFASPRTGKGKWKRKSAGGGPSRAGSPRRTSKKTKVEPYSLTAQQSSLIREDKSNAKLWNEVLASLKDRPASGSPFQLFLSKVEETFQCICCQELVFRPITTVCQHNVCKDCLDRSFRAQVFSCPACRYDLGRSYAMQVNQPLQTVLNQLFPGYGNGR
PRMT1 inh: blocks human protein arginine methyltransferase 1 | Q99873 | inhibition, % at 2.79 µM | actives 1.3% (n = 370,000) | recombinant PRMT1, activity-based probe fluorescence polarization;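 active = inhibition above about 21% made by adding two undisclosed values, limit read from the data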
LEDGF integ inh: blocks HIV-1 LEDGF/p75-dependent DNA integration; actives 0.64% (n = 370,000); TR-FRET IN-LEDGF/p75 DNA integration, Eu/Cy5; inhibition, % at 3.7 µM;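 active = inhibition above the screen-wide mean plus 3 SD, cut at about 13% in these data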;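 also: signal is the Cy5 over europium emission ratio at 671 and 618 nm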
ABHD5-PLIN5 inh: ABHD5-PLIN5 protein interaction inhibition; actives 0.78% (n = 360,000); Split G. princeps luciferase complementation, luminescence, 4 h; Q00G26+Q8WTS1; inhibition, % at 4 µM;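 active = inhibition above the mean inhibition across every tested compound plus 3 SD, cut at about 22% in these data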
MBD2 DNA inh: inhibitors of human MBD2 binding to methylated oligonucleotide; Q9UBB5; TR-FRET; inhibition, % at 4.4 µM; actives 0.31% (n = 370,000); AID 686964; in the data active = inhibition above about 13%
rCAG binder conf: r(CAG) RNA repeat binding, confirmation. inhibition, % at 3 µM. actives 70% (n = 4,300). shares compounds with rCAG RNA binder. AID 652065. TO-PRO-1 dye displacement fluorescence;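 active = inhibition above a per-plate cutoff, the mean inhibition of sample wells plus 3 SD, cut at about 35% in these data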;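 also: loss of TO-PRO-1 fluorescence as compound displaces dye from 1x1 AA loop RNA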
dCAG dye counter: counter-screen for rCAG RNA binders: DNA CAG dye complex inhibitors | inhibition, % at 3 µM | d(CAG) DNA oligo TO-PRO-1 dye displacement, fluorescence | shares compounds with rCAG RNA binder | actives 94% (n = 4,300);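 active = inhibition above its plate's cutoff, the mean test-well inhibition plus 3 SD, cut at about 4.8% in these data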;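 also: hits displace the dye from DNA and so lower well fluorescence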
dCAG dye DR: counter-screen for rCAG binders: inhibitors of DNA CAG TO-PRO-1 complex. shares compounds with rCAG RNA binder. DNA CAG/GTC duplex TO-PRO-1 dye displacement fluorescence. IC50, µM. actives 20% (n = 250). AID 686960; in the data active = IC50 below about 10 µM
Of the large screens only hits and unclear results are named; the others gave an inactive call (follow-up assays come after a bar, where shown).

Cc1ccc(S(=O)(=O)N2[C@@H](c3ccc(Cl)cc3)C(C(=O)O)=CC[C@H]2c2ccc3c(c2)OCO3)cc1	rCAG RNA binder 54 | rCAG binder conf 60 | dCAG dye counter 23
Cc1ccc(N2CC(C(=O)Nc3ccc(S(=O)(=O)Nc4nccs4)cc3)CC2=O)cc1C (configuration not stated)	rCAG RNA binder 48 | rCAG binder conf 64 | dCAG dye counter 19
CCOC(=O)c1sc(N2C(=O)C(O)=C(C(=O)c3ccco3)C2c2ccc([N+](=O)[O-])cc2)nc1C (configuration not stated)	rCAG RNA binder 79.6 | rCAG binder conf 85.4 | dCAG dye counter 55.3
CCc1cc(Cn2nc(-c3ccccc3)cc2C(=O)NCc2ccc(C)cc2)on1	none
COc1cc(/C=C2\SC(=S)N(NS(=O)(=O)c3ccc(C)cc3)C2=O)ccc1O	rCAG RNA binder 45 | rCAG binder conf inactive | dCAG dye counter 9.9
CC(=NNC(=S)N1CCN(C2CCCCCC2)CC1)c1ccccn1	none
Cc1ccc(F)c(S(=O)(=O)NC(=O)C2(C)CCN2C(=O)C2(c3ccc(Cl)cc3)CC2)c1 (configuration not stated)	rCAG RNA binder 36 | rCAG binder conf 35 | dCAG dye counter 7.6
COc1ccc(/C=C2/SC(=S)N(NS(=O)(=O)c3ccccc3)C2=O)cc1	rCAG RNA binder 74.2 | rCAG binder conf 66.4 | dCAG dye counter 29.4
CCOC(=O)C1=CN(Cc2ccco2)S(=O)(=O)N(C)C1c1ccc2ccccc2c1 (configuration not stated)	none
Cc1cc(C=C2C(=O)c3ccccc3C2=O)c(C)n1-c1cccc(C(=O)O)c1	rCAG RNA binder 56 | rCAG binder conf 51 | dCAG dye counter 15
O=C(CN1C(=O)N/C(=C\c2ccccc2OCc2ccc(C(=O)O)cc2)C1=O)Nc1ccc(F)cc1	rCAG RNA binder 59.0 | rCAG binder conf 43.0 | dCAG dye counter 12.9
Cc1ccc(S(=O)(=O)Nc2cc(-c3ccc(Cl)cc3)nn2C)cc1	rCAG RNA binder 47.7 | rCAG binder conf 48.3 | dCAG dye counter 11.2
CCCCOc1ccc(/C=C(\C(=O)O)c2ccc(S(=O)(=O)N3CCCC3)s2)cc1	rCAG RNA binder 67 | rCAG binder conf 66 | dCAG dye counter 28
COc1ccc(OC)c(CNc2ccc3c(c2)nc(C)n3C)c1	rCAG RNA binder 44 | rCAG binder conf inactive | dCAG dye counter inactive
CC(=NN1CCN(c2ccccn2)CC1)c1ccccc1O	none (no result: ABHD5-PLIN5 inh)
OC(CC#CCN1CCCCC1)(c1ccccc1)c1ccccc1	none
Nc1ccc(F)c(CN2CCN(c3ncc(Cc4ccccc4)cn3)CC2)c1	none (no result: ABHD5-PLIN5 inh)
O=C(NN1C(=O)/C(=C/c2cccs2)SC1=S)c1ccccc1	none (no result: rCAG RNA binder, UHRF1 MBD2 ctr, PRMT1 inh, LEDGF integ inh, MBD2 DNA inh)
C=CCn1c(CSCc2ccc(Cl)cc2Cl)nnc1SCC(=O)Nc1ccc(C(=O)O)cc1	rCAG RNA binder 35.6 | rCAG binder conf 52.8 | dCAG dye counter 16.2
COC(=O)[C@]12C[C@H](CC(=O)NCCCCc3ccccc3)C(=O)N(CCC3=CCCCC3)C1=C[C@H](C(C)(C)C)O[C@@H]2C	none (no result: ABHD5-PLIN5 inh)
O=C(O)c1ccccc1-c1ccccc1C(=O)Nc1ccc(-c2nc3cc(Cl)ccc3o2)cc1	rCAG RNA binder 71 | rCAG binder conf 85 | dCAG dye counter 54
CCOc1ccccc1NC(=O)c1cc2c(C)nn(-c3ccccc3)c2s1	none (no result: ABHD5-PLIN5 inh)
CC(C)C[C@H]1COc2cccc(F)c2S(=O)(=O)N1Cc1cn(Cc2ccc(C(F)(F)F)cc2)nn1	none (no result: ABHD5-PLIN5 inh)
O=[N+]([O-])c1cc(S(=O)(=O)Nc2cccc(C(F)(F)F)c2)ccc1-n1nnc2ccccc21	rCAG RNA binder 78 | rCAG binder conf 69 | dCAG dye counter 33
O=C1CC(N2CCSCC2)C(=O)N1c1ccc(Br)cc1 (configuration not stated)	none
CN(CCO)c1cccc2c1S(=O)(=O)N(Cc1cn(Cc3ccccc3C(F)(F)F)nn1)Cc1ccccc1O2	none (no result: ABHD5-PLIN5 inh)
CCn1c(COc2cccc(C)c2)nnc1SCC(=O)CC(=O)Nc1ccccc1OC	rCAG RNA binder 37 | rCAG binder conf inactive | dCAG dye counter 4.6
O=C(O)c1cccc(-n2cccc2C=C2C(=O)c3ccccc3C2=O)c1	rCAG RNA binder 57 | rCAG binder conf 47 | dCAG dye counter 14
Cc1c(-c2ccccc2)nnn1-c1ccc(F)c(Cl)c1	none (no result: ABHD5-PLIN5 inh)
CC(=O)Nc1ccc(S(=O)(=O)NCC2CCN(C(=O)C(=O)c3cc4ccccc4o3)CC2)cc1	none (no result: ABHD5-PLIN5 inh)
CCOC(=O)c1c(-c2ccccc2Cl)csc1NC(=O)CSc1nc(C)cc(=O)[nH]1	rCAG RNA binder 38 | rCAG binder conf 45 | dCAG dye counter 15
COC(=O)[C@H](C(C)C)N1Cc2nnn(Cc3ccccc3)c2C=CS1(=O)=O	none (no result: ABHD5-PLIN5 inh)
Cc1ccc(Nc2nc(-c3c(C)nc4ccccn34)cs2)cc1	none
COC(=O)[C@]12C[C@H](CC(=O)NCC3CCCCC3)C(=O)N(CCc3ccc(OC)c(OC)c3)C1=C[C@H](C(C)C)O[C@@H]2C1CC1	none (no result: ABHD5-PLIN5 inh)
O=S1(=O)N[C@H](c2ccccc2)COc2cc(Br)ccc21	none (no result: ABHD5-PLIN5 inh)
CC(C)(C)NC(=O)[C@@H](c1cccnc1)N(C(=O)c1ccco1)c1ccc(C(C)(C)C)cc1	none (no result: rCAG RNA binder, ABHD5-PLIN5 inh)
O=C(O)c1cc(S(=O)(=O)Nc2cc(Cl)ccc2Oc2ccccc2)ccc1O	rCAG RNA binder 72 | rCAG binder conf 67 | dCAG dye counter 31
